Source: PubChem (several laboratories)
CYP2C19 activ: activators of human cytochrome P450 2C19 | 96,000 tested, under 10 active | recombinant CYP2C19, luciferin-H EGE luminescence; hits give high values; 0 = fully inhibited enzyme, 1 = untreated enzyme | activation factor at 5 µM | AID 1025;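 active means activation factor of at least 2 at 5 µM in the primary screen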
PTK2B oligo ant: antagonists of human Pyk2 oligomerization; Q14289; Q293 cells, Pyk2 FERM NanoBiT luminescence; hits give low values; z-score (the deposit names both 25 µM and 10 µM); 99,000 compounds, 0.83% hits;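 active means Z-score of -3 or lower, scaled per plate to the spread of control and sample wells; inactive means z-score above -3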;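 further: negative z-score means lost luminescence so less FERM oligomerization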
Cav3 T inh: inhibitors of human Cav3.2 T-type calcium channel; Cav3.2-expressing cells, Fluo-4 calcium fluorescence FDSS; hits give low values; B-score at 10 µM; 100,000 compounds, 4% hits; AID 449739;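 active means single-dose well whose peak fluorescence ratio is a statistical outlier from its plate by either plate-standardised score or position-corrected B-score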
CYP2C9 inh: blocks human cytochrome P450 2C9. CYP2C9 Supersomes, luciferin-H conversion, luminescence. inhibition, % at 5 µM. 96,000 compounds, 20% hits. AID 777. P11712;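 active means blocking of liver enzyme CYP2C9 beyond about 50% at 5 µM, limit read from the data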
Target sequence (P11712 whole entry, looked up): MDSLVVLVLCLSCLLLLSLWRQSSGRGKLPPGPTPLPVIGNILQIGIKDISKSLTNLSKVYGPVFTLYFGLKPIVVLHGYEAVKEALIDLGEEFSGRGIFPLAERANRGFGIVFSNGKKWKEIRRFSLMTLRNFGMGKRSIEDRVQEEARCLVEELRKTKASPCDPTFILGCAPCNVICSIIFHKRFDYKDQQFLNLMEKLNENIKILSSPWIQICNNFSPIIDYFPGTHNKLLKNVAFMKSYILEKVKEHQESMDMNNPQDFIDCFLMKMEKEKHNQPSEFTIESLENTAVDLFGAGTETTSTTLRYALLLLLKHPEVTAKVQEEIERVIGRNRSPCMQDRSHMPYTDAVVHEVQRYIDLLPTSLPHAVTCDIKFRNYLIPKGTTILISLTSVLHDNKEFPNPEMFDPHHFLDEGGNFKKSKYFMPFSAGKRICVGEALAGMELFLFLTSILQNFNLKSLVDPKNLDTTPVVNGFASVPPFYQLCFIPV
CYP2C19 inhib: human CYP2C19 inhibition; P33261; CYP2C19 Supersomes, luciferin-H EGE luminescence, 30 min; inhibition, % at 5 µM; 96,000 compounds, 21% hits;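 active means CYP2C19 inhibition above a set limit at 5 µM in the primary screen, cut at about 50% in these data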
CYP2C9 activ: increases human cytochrome P450 2C9 activity; 96,000 compounds, 1.4% hits; activation factor at 5 µM; recombinant CYP2C9, luciferin-H conversion, luminescence; hits give high values; factor 1 = untreated enzyme, 0 = blocked; AID 1024;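 active means activation factor of 2 or more for CYP2C9 at a 5 µM dose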
Hits are given with their value; – = inactive; · = not tested or not shown. Sampled rows, rich in hits. Any-hit rate of the full collection: about 27%.

SMILES	CYP2C19 activ	PTK2B oligo ant	Cav3 T inh	CYP2C9 inh	CYP2C19 inhib	CYP2C9 activ
Cc1ccc(S(=O)(=O)N2CCC(=O)N(CCOCc3ccc(F)cc3)CC2)cc1	·	·	–	·	·	·
CCN(CC)C(c1ccc(F)cc1)c1nnnn1C1CCCCC1 (centres undefined)	–	–	-5	–	–	–
Cc1cc(OC2CCCCC2)nc(-c2ccccc2O)n1	–	–	–	–	–	–
CC(C)C(=O)Nc1cccc(C(=O)OCC(=O)c2ccc(Cl)cc2Cl)c1	–	-3.54	–	–	–	2.6
O=C(Cc1ccccc1)NCCc1cn2ccsc2n1	–	·	–	–	–	–
O=C1CC(c2ccccc2)CN1C(=O)c1ccccc1 (centres undefined)	–	–	–	–	52	–
Cn1c(SCC(=O)Nc2ccccc2F)nnc1-c1ccc(S(=O)(=O)N2CCOCC2)cc1	–	–	–	–	–	–
O=C(COC(=O)c1cccnc1Cl)c1ccc(Cl)cc1Cl	–	–	–	–	65.9	2.5
COc1ccc2nc(NC(=O)C3CCCN(S(=O)(=O)c4cccc5nonc45)C3)sc2c1 (centres undefined)	·	–	–	·	·	·
O=C(N/N=C/c1cccc([N+](=O)[O-])c1)c1cc2c(ccc3ccccc32)o1	–	–	·	–	–	–
CCCCCCn1c(SCC(C)C)nc2c1c(=O)[nH]c(=O)n2C	–	–	–	57.0	–	–
Cn1c(NCC(O)c2ccccc2)nc2c1c(=O)n(Cc1ccc(Cl)cc1)c(=O)n2C (centres undefined)	–	–	–	53	–	–
Cc1cc(C)n(-c2nnc(C)n2/N=C/c2ccccc2OCc2ccccc2Cl)n1	–	–	-5.56	51.8	56.0	–
Cc1nn(CCc2n[nH]c(=S)n2C2CCCCC2)c(C)c1Br	–	–	–	–	–	–
Cc1ccccc1OCCn1c(=O)oc2ccccc21	–	–	–	69.4	98.8	–
CCc1ccc(NC(=O)C(C)Oc2nnc(-c3cccs3)c(-c3cccs3)n2)cc1 (centres undefined)	–	–	-4.4	68	–	–
CCn1c(-c2ccccc2Cl)nn(CC(=O)Nc2cc(Cl)ccc2Cl)c1=S	–	–	-4.8	–	89	–
CCCCn1c(SCC(=O)Nc2cc(C)on2)nc2ccsc2c1=O	–	–	–	–	–	–
COc1ccc(-c2c3c(nc4sc5c(=O)[nH]c(C)nc5c24)CCC3)cc1	–	–	–	57	–	–
Cc1cc(Cl)ccc1OCC(=O)NCc1ccncc1	–	–	–	82	95	–
Cc1c(C(=O)N2CCN(CCc3ccccc3)CC2)oc2ccccc12	–	–	–	–	73	–
Cc1ccc(-n2nnnc2-c2cnoc2-c2cccc(F)c2)cc1	·	–	–	·	·	·
CC(SCCc1ccccn1)C(=O)O (centres undefined)	–	–	–	–	–	–
Cc1ccc(O)c(C(=O)c2cnc3c(c2)CN(CCC(C)C)C(=O)N3)c1	–	–	–	64	–	–
COc1cc(C2C(C#N)=C(N)Oc3n[nH]c(-c4ccncc4)c32)cc(OC)c1OC (centres undefined)	–	–	–	–	–	–
SMILES	CYP2C19 activ	PTK2B oligo ant	Cav3 T inh	CYP2C9 inh	CYP2C19 inhib	CYP2C9 activ
CCOc1ccccc1NC(=O)NC1(C(=O)N2CCOCC2)CCCCC1	–	–	–	–	–	–
COc1ccc(S(=O)(=O)Nc2ccc3c(c2)OCCO3)cc1Cl	–	–	–	93	99	–
S=c1[nH]nc(COc2ccc(Cl)cc2)o1	–	–	–	–	–	–
CCCCn1c(SCc2cc(=O)n3ccsc3n2)nc2cc(C(=O)OC)ccc2c1=O	–	·	·	–	–	–
O=C(Cn1cnc2ccccc21)NCCCN1CCOCC1	–	–	–	–	–	–
Cc1nn(Cc2ccc(Cl)c(Cl)c2)c(C)c1NC(=O)c1cc(-c2ccc3c(c2)OCO3)on1	–	–	–	66	–	–
c1ccc(Cn2ncc3c2ncn2c(-c4ccncc4)nnc32)cc1	–	·	·	–	85.3	–
O=C(COc1ccc(S(=O)(=O)N2CCCC2)cc1)NCc1ccco1	–	–	–	–	–	–
O=C(OCc1cnc(Cl)s1)c1cccc(Cl)c1Cl	–	–	–	–	92	–
CC(C)(C)/C(O)=C(/C#N)c1nc2ccccc2[nH]1	–	–	·	63.5	–	–
Cc1ccc(NC(=O)COC(=O)c2ccn(C)n2)cc1	–	–	–	–	79	–
Cc1cc(=O)oc(C)c1C(=O)n1nc(C)c2c1C[C@@H]1[C@H]2C1(C)C	–	–	–	62	–	–
COc1ccc(N2C(=O)CC(N(Cc3ccc(S(N)(=O)=O)cc3)C(C)=O)C2=O)cc1 (centres undefined)	–	–	–	–	–	–
CCOC(=O)c1cnc(-c2ccccc2)nc1Oc1cccc(Cl)c1	–	–	–	51	–	–
O=C(/C=N/O)NCCCn1ccnc1	–	–	–	–	–	–
Cc1ccc(N(C(=O)Cn2nnc3ccccc32)C(C(=O)NC2CCCCC2)c2cn(C)nc2C)cc1 (centres undefined)	–	–	–	–	67	–
CC(C)C(=O)NCCc1nc(-c2ccccc2Cl)no1	·	·	–	·	·	·
Fc1cc(F)c(F)c(SCCc2ccncc2)c1F	–	–	–	74	81	–
Cc1c(C(=O)Nc2ccc3c(c2)OCO3)sc2ncn(CC(=O)N3CC(C)CC(C)C3)c(=O)c12 (centres undefined)	–	–	–	78.9	–	–
COc1cccc(N2CCN(Cc3nc(N)nc(Nc4ccccc4)n3)CC2)c1	–	–	–	–	–	–
CCCOc1ccccc1N/C(=N/c1nc(C)cc(C)n1)NC(=O)Nc1ccc(Cl)cc1	–	–	–	–	–	–
NC(=O)[C@@H]1CCCNc2c(F)cc([N+](=O)[O-])cc2C(=O)N[C@@H](CCC(=O)O)C(=O)N[C@@H](CO)C(=O)N1	·	·	–	·	·	·
CCOc1ccc(-c2nnn(CC#N)n2)cc1OC	·	–	–	·	·	·
Cc1cc(C)n2c(SC/C(O)=C(\C#N)c3nc4ccccc4[nH]3)nnc2n1	–	–	–	–	–	–
CCCCn1c2c(c(=O)n(C)c1=O)C(c1ccc(OC)cc1)N1CCCCCC1=N2 (centres undefined)	–	–	–	–	–	–
SMILES	CYP2C19 activ	PTK2B oligo ant	Cav3 T inh	CYP2C9 inh	CYP2C19 inhib	CYP2C9 activ
Cn1c(=O)oc2cc(S(=O)(=O)N3CCCC(C(=O)NCc4cccs4)C3)ccc21 (centres undefined)	–	·	·	–	–	–
COc1ccc(CCCc2nnc(SCC(=O)Nc3cccc(C)c3)o2)cc1	–	–	–	64	54	–
CC(C)(C)c1ccc(OCCn2ccccc2=O)cc1	–	–	–	–	70.4	–
CC(C)(C)C(=O)CN1CCN(S(=O)(=O)c2ccc(F)cc2)CC1	–	–	·	–	–	–
Cc1ccc([N+](=O)[O-])cc1NC(=O)c1ccc(C(C)(C)C)cc1	–	–	–	–	–	–
COc1ccc(OC)c(CNC(=O)CCNC(=O)Cn2ccc3ccccc3c2=O)c1	–	–	–	–	–	–
CC12CC(NC(=O)N1c1ccc(C(=O)N3CCN(c4ccccn4)CC3)cc1)c1ccccc1O2 (centres undefined)	–	·	·	–	–	–
